Most compounds without a hit are left out; they make up all but 2.4% or so of the library.
D2 ag-1 = Beta-Arrestin HTS for Positive Allosteric Modulators of the Human D2 Dopamine Receptor: Agonists; D(2) dopamine receptor (Homo sapiens), P14416; 360,000 tested, 0.084% active; activation, % (no concentration beside the values); DiscoveRx PathHunter D2 beta-arrestin, luminescence, 90 min; 100% = 57 uM dopamine signal; in the data active = activation above about 40%; inconclusive = between about 15% and that limit
Target sequence (P14416 whole entry, looked up): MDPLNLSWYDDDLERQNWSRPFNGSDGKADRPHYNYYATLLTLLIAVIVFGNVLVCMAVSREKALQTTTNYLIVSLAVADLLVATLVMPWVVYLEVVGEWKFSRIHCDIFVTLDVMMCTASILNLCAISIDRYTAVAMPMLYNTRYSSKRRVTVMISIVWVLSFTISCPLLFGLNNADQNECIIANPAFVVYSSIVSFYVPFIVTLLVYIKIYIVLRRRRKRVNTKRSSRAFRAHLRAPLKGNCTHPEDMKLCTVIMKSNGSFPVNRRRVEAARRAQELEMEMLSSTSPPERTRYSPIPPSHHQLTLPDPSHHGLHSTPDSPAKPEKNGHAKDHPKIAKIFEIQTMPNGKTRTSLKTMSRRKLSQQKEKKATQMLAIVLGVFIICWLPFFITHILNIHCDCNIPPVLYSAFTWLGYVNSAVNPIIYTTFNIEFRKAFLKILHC
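DiscoveRx PathHunter D2 beta-arrestin cells (2,100/well) attached overnight, then compound-stimulated 90 min at 37 C in HBSS/10 mM HEPES/0.1% Tween-20 buffer; beta-galactosidase complementation read by luminescence after 1 h at ambient temperature. Dopamine 57 uM final (EC100) as control.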
D2 PAM-1 = Beta-Arrestin HTS for Positive Allosteric Modulators of the Human D2 Dopamine Receptor: Potentiators; DiscoveRx D2 beta-arrestin cells, luminescence, 90 min; 100% = 57 uM dopamine signal; potentiation, % (concentration not given with the values); 360,000 tested, 0.23% active; in the data active = potentiation above about 50%; inconclusive = mostly about 30% to 49%
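PathHunter beta-arrestin assay in DiscoveRx D2 cells. Compounds were added with an EC20 of dopamine (50 nM final) for 90 min at 37 deg C. Luminescence was read 1 h after detection reagent, with 57 uM dopamine as the EC100 control.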
B2AR arrestin = qHTS assay of beta-arrestin-biased ligands of beta2-adrenergic receptor | 330,000 tested, 0.02% active | Potency, µM (doses to about 46.1 µM), for the others: at the top dose activation, actives largely listed as activators | beta-arrestin recruitment to beta2AR, cell-based reporter; active = well fitted activation curve with a large enough effect; inconclusive = small, poorly fitted or top-dose-only effect;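 also: potency is read from the fitted curve at half-maximal effect; 0% = DMSO controls and full agonism = EC100 isoproterenol or metaproterenol; nearly all actives have a fitted effect of over 65% in size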
D2 ag-2 = HTS Assay for Allosteric Agonists of the Human D2 Dopamine Receptor: Primary Screen for Agonists | D(2) dopamine receptor (Homo sapiens), P14416 | 340,000 tested, 0.53% active | AID 485358, 2010 | HEK293 T-REx D2 cells, calcium flux agonist mode | activation, % at 2 µM;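 active = activation over 3 SD above normal in the single-dose calcium agonist read, cut at about 30% in these data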; also: 0% is about no effect
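Agonism is scored from calcium flux in a force-coupled, inducible HEK293 cell line expressing D2, read kinetically for 180 s after compound addition against dopamine controls.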
D2 antagonist = HTS Assay for Allosteric Antagonists of the Human D2 Dopamine Receptor: Primary Screen for Antagonists; D(2) dopamine receptor (Homo sapiens), P14416; HEK293 TREx D2 cells, calcium flux, dopamine EC80; inhibition, % at 10 µM; 340,000 tested, 2% active; AID 485344, 2010; in the data active = inhibition above about 30%; inactive = below that, where a call was filed; also: 0% is about no effect
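Compounds are added to dye-loaded, induced HEK293 T-REx cells coupled to calcium release via D2; after a 3 min kinetic read an EC80 dopamine stimulus is given and fluorescence is recorded for 3 more min.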
D2 PAM-2 = HTS Assay for Positive Allosteric Modulators of the Human D2 Dopamine Receptor: Primary Screen for Potentiators. D(2) dopamine receptor (Homo sapiens), P14416. HEK293 T-REx D2, calcium flux, EC20 dopamine potentiation. potentiation, % at 10 µM. 340,000 tested, 0.34% active;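 active = potentiation over 3 SD above the plate norm, cut at about 30% in these data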; also: 0% is about no effect
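Potentiation of an EC20 dopamine calcium response measured kinetically over 180 s, after a preceding 180 s compound-only read flagging agonists. Cells: inducible Hek293 Trex D2 line, 4000/well, cultured overnight at 30 C before dye loading.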
* hit, by the source's call; ? = inconclusive; · = not tested or not shown.

SMILES	D2 ag-1	D2 PAM-1	B2AR arrestin	D2 ag-2	D2 antagonist	D2 PAM-2
O=C(CSc1nnc(NC(=O)c2ccccc2F)s1)Nc1ccccc1F	0	5	0%	0	36*	-9
Cc1ccc(-c2onc3ccc(C4(C)OCCO4)cc23)cc1	13	69*	-1%	·	·	·
CN(C)c1cc(NC(=O)CN2CCCC2)c2ccccc2n1	-3	-9	0%	1	-2	8
Cc1cccc(NC(=O)CSc2nc(=O)n(Cc3cccnc3)c3c2CCC3)c1C	·	·	·	0	·	13
CC(C)C1Nc2ccc(S(N)(=O)=O)cc2C2C=CCC21 (stereo not drawn)	5	52*	0%	1	16	2
COc1ccc(OC)c(S(=O)(=O)N2CCCC(C(=O)NCc3ccncc3)C2)c1 (stereo not drawn)	1	-3	0%	0	17	-33
COC(=O)[C@H]1[C@H](c2ccccc2)[C@H](C(=O)OC)O[C@H]1c1ccccc1	-5	-9	·	·	·	·
COc1ccc(C2=Nc3ccc(C)cc3C(c3ccccc3)N2CC(=O)NN)cc1 (stereo not drawn)	1	-10	3%	2	108*	-25
O=C(CNC(=O)c1ccc2c(c1)OCCO2)N/N=C/c1ccco1	-2	-4	0%	0	4	5
COc1ccccc1N1CCN(CC(=O)c2c(N)n(C)c(=O)n(C)c2=O)CC1	1	-15	0%	5	16	-9
O=[N+]([O-])c1ccc(Cl)c(S(=O)(=O)N2CCCCCC2)c1	0	70*	0%	0	-5	10
COC(=O)C1CCN(S(C)(=O)=O)CC1	-4	-4	3%	1	-15	42*
CNC[C@@H]1Oc2c(NC(=O)Nc3ccccc3)cccc2C(=O)N([C@@H](C)CO)C[C@H]1C	0	-7	0%	·	·	·
Cc1ccc(NC(=O)c2ccc(-n3cncn3)c([N+](=O)[O-])c2)cc1	2	-7	0%	1	-27	3
CS(=O)(=O)N1N=C(c2cccs2)CC1c1ccccc1 (stereo not drawn)	-3	-10	0%	0	32*	0
COc1ccc([N+](=O)[O-])cc1NC(=O)c1csc(C)c1	1	9	0%	0	-7	7
COc1ccc(CCNc2c(C)c(C)nc3ncnn23)cc1	0	-1	-1%	1	-19	43*
COc1ccccc1N1CCN(C(=O)Cn2cnc3onc(-c4ccc(F)cc4)c3c2=O)CC1	·	·	·	-1	·	-1
COc1ccc(OCc2cc(C(=O)N[C@H]3CCCCNC3=O)no2)c(Cl)c1	-1	21	0%	0	16	-3
Nc1c(C(=O)C2CC2)sc2nc(-c3cccs3)cc(C(F)(F)F)c12	-6	-13	0%	36*	4	-8
O=C1c2ccccc2C(=O)N1CCc1nc2ccccc2c(=O)n1-c1ccccn1	-4	22	0%	-1	-7	·
Cc1cccc(NC(=O)C(Cc2ccccc2)c2nn[nH]n2)c1C (stereo not drawn)	2	-3	-1%	-3	-19	-2
O=S(=O)(NCCc1csc(-c2cccnc2)n1)c1cccc(F)c1	0	-6	0%	0	-1	-4
CNc1nc(C)nc(N/N=C/c2ccccc2)n1	10	-5	0%	12	42*	-2
Cc1nn(C)c(=S)[nH]c1=S	-3	-9	·	·	·	·
COc1ccc(NC(=O)COC(C)=O)cc1Cl	-5	-3	-1%	0	13	-3

Screens deposited in PubChem BioAssay by National Center for Advancing Translational Sciences (NCATS).
